This is a sample that favours compounds with a hit; in the whole collection about 3.3% have one here.
PI5P4K alpha inh = inhibitors of human PI5P4K alpha; P48426; PI5P4Kalpha enzyme, ADP-Glo luminescence, 60 min; hits give low values; max response, %; 330,000 compounds, 1.2% hits; active = max response of -50% or lower; inconclusive = between -30% and -50%; inactive = -30% or higher; note: value at the top dose of about 77 µM
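ADP-Glo luminescence end-point read after a 60 min room-temperature kinase reaction of PI5P4Kalpha plus substrate, initiated with ATP at 5 microM final. Buffer: 0.038 M HEPES pH 7.4, EGTA, 0.1% CHAPS, 5% DMSO.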
PLK1 PBD inh = PLK1 (human) polo-box domain binding inhibition | P53350 | Plk1 PBD binding of FITC phosphopeptide, fluorescence polarization | Potency, µM, usual class: inhibitors | 360,000 compounds, 2.8% hits | AID 720504; note: series mostly up to about 57 µM; nearly all actives have a fitted effect of over 65% in size
USP2a inh = USP2a (human) protease inhibition | O75604 | USP2 core, Ub-CHOP2 coupled fluorogenic reporter, 485/531 | Potency, µM (highest dose often 38.3 µM), usual class: inhibitors | 330,000 compounds, 0.01% hits | AID 463254
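Cell-free coupled assay: 10nM USP2 core preincubated 30min RT with compound in Tris-HCl pH 8.0/CaCl2/CHAPS buffer, then 25nM Ub-CHOP2 and 25nM reporter substrate; fluorescence (Ex 485/Em 531) read after 60min RT, normalized to NEM inhibition, concentration-response curves fitted.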
WRN helicase inh = blocks human WRN helicase | WRN helicase unwinding, fluorescent forked duplex, kinetic | 360,000 compounds, 0.46% hits | Potency, µM (doses to about 114 µM), actives largely listed as inhibitors | Q14191; note: nearly all actives have a fitted effect of over 55% in size
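Fluorescence dequenching readout, ex 525 nm/em 598 nm, kinetic mode: forked duplex DNA (100 nM final) with adjacent fluorophore and quencher unwound by WRN (20 nM final) with 2 mM ATP. Compound preincubation 15 min, room temperature.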
USP1-UAF1 inh = blocks the human USP1/UAF1 deubiquitinase complex | Potency, µM (series often up to 57.1 µM), usual class: inhibitors | O94782 | recombinant USP1/UAF1, Ub-Rhodamine cleavage fluorescence | 390,000 compounds, 0.23% hits; note: nearly all actives have a fitted effect of over 60% in size
Target sequence (O94782 whole entry, looked up): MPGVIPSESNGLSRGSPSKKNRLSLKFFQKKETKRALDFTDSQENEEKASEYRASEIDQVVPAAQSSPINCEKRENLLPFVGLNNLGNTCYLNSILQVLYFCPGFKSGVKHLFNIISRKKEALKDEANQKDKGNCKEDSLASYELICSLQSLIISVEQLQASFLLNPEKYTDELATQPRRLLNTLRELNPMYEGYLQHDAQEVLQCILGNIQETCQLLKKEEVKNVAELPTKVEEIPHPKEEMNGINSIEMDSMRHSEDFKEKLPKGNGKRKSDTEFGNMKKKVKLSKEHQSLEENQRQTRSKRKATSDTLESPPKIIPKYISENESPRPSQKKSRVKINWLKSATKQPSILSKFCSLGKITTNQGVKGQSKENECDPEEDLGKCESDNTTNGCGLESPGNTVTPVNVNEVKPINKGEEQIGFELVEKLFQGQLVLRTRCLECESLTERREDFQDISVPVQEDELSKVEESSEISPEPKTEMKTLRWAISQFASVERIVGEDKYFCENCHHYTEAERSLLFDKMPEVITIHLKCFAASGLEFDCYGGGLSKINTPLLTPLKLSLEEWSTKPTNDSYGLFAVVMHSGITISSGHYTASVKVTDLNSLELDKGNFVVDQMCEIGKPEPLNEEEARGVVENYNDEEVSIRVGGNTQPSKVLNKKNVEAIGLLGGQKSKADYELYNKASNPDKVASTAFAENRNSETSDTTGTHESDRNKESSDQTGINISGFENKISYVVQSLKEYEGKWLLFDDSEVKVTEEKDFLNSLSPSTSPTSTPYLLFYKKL
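1 nM enzyme complex + cpd, 15 min RT; start with Ub-Rho 150nM final; kinetic fluorescence ex 480/em 540, 6 reads q60 s. Buffer 50mM HEPES pH 7.8, 0.5mM EDTA, 0.1 mg/ml BSA, 1mM TCEP, 0.01% Tween-20.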
Hits are given with their value; - = inactive; ? = inconclusive; . = no result shown. Unless noted, calls come from the whole dose curve; as a rule, active = well fitted curve in the direction sought with a large enough effect; inconclusive = small, poorly fitted or top-dose-only effect, or another doubt; inactive = no such curve, though single readings can be large; an effect the other way counts as inactive or inconclusive.

SMILES | PI5P4K alpha inh | PLK1 PBD inh | USP2a inh | WRN helicase inh | USP1-UAF1 inh
Cn1c(N)c(C(=O)COC(=O)C2(c3ccc(Cl)cc3)CCCC2)c(=O)n(C)c1=O | - | 2.99µM | - | ? | -
O=C(Nc1ccc(F)cc1)c1ccc(COc2ccccc2)cc1 | - | 27µM | - | - | -
COc1ccc(C(=O)Nc2nc(-c3ccccn3)cs2)cc1S(=O)(=O)N1CCOCC1 | ? | 24µM | - | - | -
C#CCOCCOCCOCCNc1nc(N2CCN(C(=O)C(Cc3cc4ccccc4[nH]3)n3cc(C(N)Cc4ccc(O)cc4)nn3)CC2)nc(N2CCN(C(=O)C(Cc3cc4ccccc4[nH]3)n3cc(C(N)Cc4ccc(O)cc4)nn3)CC2)n1 (stereo not given) | -92 | - | - | - | -
Cc1cc(C)cc(N2CC(C)(C)C2=O)c1 | - | - | - | - | -
CCCCN(CC)Cc1ccc(CNC(=S)Nc2c(C)cc(C)cc2C)o1 | - | 13µM | - | - | -
CCOc1ccc(NC(=O)C2CCCN(c3nnc(-n4c(C)ccc4C)s3)C2)cc1 (stereo not given) | . | . | . | . | -
Cc1ccc([N+](=O)[O-])cc1NC(=O)c1ccoc1C | ? | 30µM | - | - | -
Cc1ccc(S(=O)(=O)SCCCSS(=O)(=O)c2ccc(C)cc2)cc1 | -73 | 2.4µM | . | 50µM | -
Cc1cc(C(=O)C(C)Cl)c(C)n1Cc1ccco1 (stereo not given) | ? | 21µM | - | ? | -
O=C1CNc2cc(Cl)ccc2N1 | - | - | . | - | -
Cc1ccc(S(=O)(=O)N2[C@@H](c3ccc(Cl)cc3)C(C(=O)O)=CC[C@H]2c2ccc(C(C)C)cc2)cc1 | - | 18.9µM | ? | - | -
O=[N+]([O-])c1ccc(N=Nc2ccc(O)cc2O)cc1 | - | - | - | - | -
O=C(NCCCCNC(=O)c1ccc(F)cc1)c1ccc(F)cc1 | - | - | - | - | -
Cc1ccccc1NC(=O)CSc1nc2nccnc2c(=O)n1CCc1c[nH]c2ccccc12 | . | . | . | . | -
COc1ccc(-c2n[nH]c(=S)n2-c2cc(OC)ccc2OC)cc1 | ? | - | - | - | -
COc1ccc2c(CC(=O)OCC(=O)Nc3ccc4c(c3)OCO4)coc2c1 | ? | 16.8µM | - | - | -
COc1ccccc1CNC(=O)CCCn1c(=O)c2ccccc2n(Cc2ccc(C)cc2)c1=O | . | . | . | . | -
O=C(NC(C(=O)c1ccccc1)n1cnccc1=O)c1ccccc1 (stereo not given) | - | - | - | - | -
COc1ccc(NC(=O)Cn2c(=O)cc(C)c3c(C)nn(C)c32)cc1 | . | . | . | . | -
Cc1ccc(CCNC(=O)CCN2N=C(c3ccc(C)cc3)CCC2=O)cc1 | . | . | . | . | -
Cc1ccc(C(=O)Oc2ccc(/C=C3\C(=N)N4N=C(N5CCOCC5)SC4=NC3=O)cc2)cc1 | ? | 27µM | - | - | -
CCOP(=O)(OCC)C(C#N)=C1SCN(c2ccc(Cl)cc2)CS1 | - | 26.7µM | - | - | -
CCOc1ccccc1NC(=O)N(C)CCc1c(C)nn(CC)c1C | . | . | . | . | -
COc1ccc(NC(=O)CN2CCCN(Cc3ccc(Cl)cc3)S2(=O)=O)cc1Cl | . | . | . | . | -
SMILES | PI5P4K alpha inh | PLK1 PBD inh | USP2a inh | WRN helicase inh | USP1-UAF1 inh
COc1ccc(-n2ccn(Cc3ccc(C)cc3)c(=O)c2=O)cc1OC | . | . | . | . | -
COC1=C(N)C(=O)c2nc(C)ccc2C1=O | - | - | . | - | 7.08µM
O=C(Cc1ccccc1Cl)Nc1ccc(S(=O)(=O)Nc2nccs2)cc1 | - | - | - | - | -
CCCCCOc1ccc(C2C(C(=O)c3ccc(C)o3)=C(O)C(=O)N2c2cc(C)on2)cc1 (stereo not given) | -55 | ? | - | - | ?
O=C(CCC1CCCC1)N1CCN(C2CCCC2)CC1 | - | - | - | ? | -
O=C(NCCc1ccccc1)C1CCCN1C(=O)Nc1ccc(F)cc1 (stereo not given) | - | 19µM | - | - | -
Cc1cc(C)c(NC(=O)Cn2c(=O)n(CC3CCCO3)c(=O)c3ccccc32)c(C)c1 (stereo not given) | . | . | . | . | -
Cc1cc(N2C(=O)C(O)=C(C(=O)c3cc4ccccc4o3)C2c2cccc(Br)c2)no1 (stereo not given) | -53 | 27µM | - | - | ?
O=C(O)CC1NCCc2ccccc21 (stereo not given) | - | 30µM | - | - | -
COc1ccc(-c2noc(CSc3nc(N)cc(=O)[nH]3)n2)cc1 | - | 26.7µM | - | - | -
N#Cc1c(C(F)(F)F)cc(-c2ccccc2)nc1SCC(=O)Nc1sc2c(c1C#N)CCC2 | - | 29.9µM | - | - | -
COc1ccc(S(=O)(=O)Cc2ccc(C(=O)N3CCN(c4ccccn4)CC3)o2)cc1 | - | - | - | - | -
Cc1cc(C)c(NC(=O)c2c(C)oc3c2C2=NCCN2C=N3)c(C)c1 | . | . | . | . | -
O=C1NC(=Nc2cccc(O)c2)S/C1=C\c1cccnc1 | -60.2 | - | - | - | -
CCOc1ccc(CCNC(=O)CN2C(=O)COc3ccc(S(=O)(=O)N4CCC(C)CC4)cc32)cc1 | . | . | . | . | -
COc1cccc(/C=C2/C(=O)NN(c3ccc(F)cc3)C2=O)c1 | - | 5.3µM | - | - | -
CCOC(=O)C(=CNc1ccc(N2CCCCC2)c(S(=O)(=O)Nc2ccccc2OC)c1)C(=O)OCC | - | 10.6µM | . | ? | -
CCC(=O)N(CCC(c1ccccc1)c1ccco1)Cc1cccs1 (stereo not given) | - | - | - | - | -
Cc1nc2ccc(NC(=O)CCS(=O)(=O)c3ccc(Cl)cc3)cc2s1 | - | 17µM | - | - | -
CC(=O)Nc1nonc1-c1nnc(SCC(=O)Nc2cc(C)ccc2C)n1-c1ccccc1 | . | . | . | . | -
COc1ccccc1NS(=O)(=O)c1cc(NC(=O)c2ccncc2)ccc1N1CCCC1 | ? | 16.8µM | - | ? | ?
CCn1c2ccccc2c2nc3cc(S(=O)(=O)N4CCOCC4)ccc3nc21 | ? | 0.67µM | - | ? | ?
COc1ccc(/C=C/C(=O)c2c(O)cc(C)oc2=O)c(OC)c1 | - | - | - | - | -
CCOC(=O)N1CCC(NC(=O)c2ccc3c(c2)N(Cc2cc(C)ccc2C)C(=O)c2ccccc2S3=O)CC1 (stereo not given) | . | . | . | . | -
O=C(CSc1n[nH]c(=O)[nH]c1=O)Nc1ccc(C(=O)O)cc1 | -64 | - | - | - | -
Cc1ccccc1N(C)C(=O)c1noc2c1COc1ccccc1-2 | . | . | . | . | -
Cc1nn(-c2ccccn2)c2c1C(=O)CC(C)(C)C2Br (stereo not given) | - | 27µM | - | - | -
Cc1ccc(S(=O)(=O)N2CCOCC2)cc1C(=O)Nc1nc(-c2ccccn2)cs1 | - | 17µM | - | - | -
O=C1/C(=C\c2ccc(O)c(O)c2)SC(=S)N1Cc1ccccc1 | ? | - | - | 11µM | -

Screening results as filed in PubChem BioAssay.
